High-throughput results (PubChem)
Sampled rows, rich in hits. Any-hit rate of the full collection: about 3.5%.
KCNK9 block: human KCNK9 channel inhibition; Q9NPC2; HEK293 KCNK9, FluxOR thallium flux fluorescence; stronger effect = lower value; B-score at 10 µM; 310,000 tested, 1.2% active; AID 488922;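 active means ratio B-score over 3 SD below the library mean, with starting fluorescence within 5 SD of its mean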;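 further: negative B-score means less thallium flux so channel inhibition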
ANO1 activ: activates or potentiates the mouse TMEM16A chloride channel; 340,000 tested, 0.3% active; AID 623877; Q8BHY3; HEK293 TMEM16A/YFP-H148Q/I152L, iodide quench fluorescence; stronger effect = lower value; B-score at 10 µM;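 active means fluorescence-ratio B-score plate-corrected deviation score at least 3 library SD below zero, with starting fluorescence score within 5 deviations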;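 further: channel opened by trigger with iodide after compound preincubation; score built on the fluorescence ratio of max minus min over baseline; more negative score means more quench and so TMEM16A activation or potentiation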
KCNK3 block: human KCNK3 channel inhibition, primary screen; O14649; CHO-KCNK3 thallium flux, FluxOR fluorescence; stronger effect = lower value; B-score at 10 µM; 340,000 tested, 0.84% active; AID 602410;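 active means B-score under library mean minus 4 SD, starting fluorescence ratio at most library mean plus 5 SD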;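 further: more negative B-score means stronger inhibition of thallium flux through KCNK3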
Target sequence (O14649 whole entry, looked up): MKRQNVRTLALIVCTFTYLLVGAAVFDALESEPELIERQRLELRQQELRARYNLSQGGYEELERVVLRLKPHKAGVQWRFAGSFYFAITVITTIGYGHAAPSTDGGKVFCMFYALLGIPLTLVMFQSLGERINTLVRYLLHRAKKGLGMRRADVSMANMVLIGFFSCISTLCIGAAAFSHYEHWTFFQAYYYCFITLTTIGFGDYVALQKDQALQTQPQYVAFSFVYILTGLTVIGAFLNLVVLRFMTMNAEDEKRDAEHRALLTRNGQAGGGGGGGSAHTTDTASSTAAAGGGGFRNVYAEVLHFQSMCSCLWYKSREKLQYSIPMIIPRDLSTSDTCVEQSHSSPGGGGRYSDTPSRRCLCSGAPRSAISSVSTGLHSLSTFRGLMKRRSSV
TMEM16A inh: inhibitors of mouse TMEM16A calcium-activated chloride channel | AID 588511 | HEK293 TMEM16A/YFP iodide influx fluorescence, ionomycin | normalized B-score (activity score, 25-100; higher = stronger inhibition) at 10 µM | 310,000 tested, 1.2% active;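 active means ratio plate-corrected score three or more library SD toward inhibition, starting fluorescence score within five deviations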;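 further: score derived from kinetic fluorescence span divided by baseline fluorescence per well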
Kir21 inh: Kir2.1 (mouse) channel inhibition. HEK293-Kir2.1, FluxOR thallium flux fluorescence; stronger effect = lower value. B-score at 10 µM. 310,000 tested, 0.85% active. AID 1672;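 active means fluorescence ratio B-score at or below minus 3 SD of library scores, with starting-brightness B-score within 2 SD, cut at about -4.2 in these data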;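 further: channel flux triggered by added potassium and thallium sulfate stimulus; B-score of peak minus minimum fluorescence over baseline after thallium stimulus; more negative B-score means stronger Kir2.1 block with less thallium influx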
The depositor's hits bear a star; i = inactive; x = not tested or not shown.

SMILES	KCNK9 block	ANO1 activ	KCNK3 block	TMEM16A inh	Kir21 inh
COc1ccc(-c2nc(NC(=O)c3[nH]c(C)c(C(C)=O)c3C)sc2C)cc1	i	i	-9.86*	i	0.64
CN1CCCC(OC(=O)c2cc(Cl)cc(Cl)c2)C1 (configuration not stated)	i	i	i	i	-4.26*
O=C(Cn1cnc([N+](=O)[O-])n1)c1ccccc1	i	i	i	i	0.17
O=C(CCCCCN1C(=O)c2ccccc2C1=O)Nc1ccc(S(=O)(=O)N2CCCCC2)cc1	i	i	i	i	0.15
CC(=O)NC(CCCN1C(=O)c2ccccc2C1=O)c1nnn(C)n1 (configuration not stated)	i	i	i	i	1.65
COc1cccc(CNc2ccccc2O)c1OCc1ccccc1F	i	i	i	i	-2.15
O=C1C2CC=CCC2C(=O)N1c1ccc(NCCc2ccc(O)cc2)c([N+](=O)[O-])c1 (configuration not stated)	i	i	i	25*	1.64
Cc1nn(C(C)C(=O)NCCc2ccco2)c(=O)c2nn(-c3ccccc3)c(C)c12 (configuration not stated)	i	i	i	i	1.3
C/C(=N\NC(=O)c1ccc2ccccc2c1)c1cccs1	i	i	i	i	1.94
O=C(Nc1cccc(Br)c1)c1ccc(CN2CCc3ccccc3C2)cc1	i	i	i	25*	-0.02
COc1ccccc1N1CN(S(=O)(=O)c2ccc(C)cc2)c2nc3ccccc3nc21	x	i	-9.9*	x	x
Cc1nsc(Nc2ccc([N+](=O)[O-])cc2)c1C#N	i	i	i	i	1.16
CCn1c(/C=C/c2ccccc2)nc2ccccc21	i	i	i	i	-0.95
CCCCn1ccnc1C(=O)c1cccc(S(=O)(=O)N2CC(C)CC(C)C2)c1 (configuration not stated)	i	i	i	100*	-1.02
CCOC(=O)N1CCN(C(=O)CNS(=O)(=O)c2cccs2)CC1	i	i	i	i	-0.4
CC1(C(=O)O)CCC(C(=O)NC2CCCCC2)C1(C)C (configuration not stated)	-7.58*	i	i	i	0.01
COc1ccc(Cc2c(Cl)ncnc2Cl)cc1	i	i	i	i	1.03
NC(=O)CSc1nnc(NC(=O)c2cccc(S(=O)(=O)N3CCCCC3)c2)s1	i	i	i	i	0.28
Cc1ccc(Nc2c(F)c(F)c(F)c(F)c2C(=O)O)cc1	i	i	i	25*	0.63
OC1CCCN(c2c3c(nc4cc(-c5cccc(F)c5)nn24)CCCC3)C1 (configuration not stated)	i	i	i	i	1.46
COc1cc(/C=C(\C#N)C(=O)NCc2ccccc2)ccc1OCc1ccc(C(=O)O)cc1	i	i	i	i	0.94
CCCS(=O)(=O)N1CCN(C2Cc3ccccc3C2)CC1	i	-12.5*	i	i	-0.11
COc1ccc(S(=O)(=O)N2CCN(Cc3cccc(OC)c3)CC2)cc1	i	i	i	i	1.06
CC(/C=C1\SC(=S)N(NC(=O)c2ccc(C)cc2)C1=O)=C\c1ccccc1	i	i	i	i	-1.62
COc1ccc(CC(=O)Nc2nn(C)c3nc4c(C)cccc4cc23)cc1	i	i	i	i	0.19
SMILES	KCNK9 block	ANO1 activ	KCNK3 block	TMEM16A inh	Kir21 inh
COc1ccc(CCNC(=O)C(=O)NCC2CCCN2S(=O)(=O)c2ccccc2)cc1OC (configuration not stated)	i	i	i	25*	1.41
O=C(C[n+]1ccccc1)N/N=C/c1ccc(Br)cc1	x	i	i	x	x
O=C(c1cnc2c(c1)COc1ccc(Cl)cc1-2)c1ccccc1O	i	i	i	i	-1.56
CCOC(=O)/C=c1/s/c(=C/c2ccc3cc(OC)ccc3c2)c(=O)n1CC(=O)NCc1ccc2c(c1)OCO2	x	i	i	x	x
Cc1ccc(-c2nc(NCc3ccco3)c3ccccc3n2)cc1	-6.58*	i	i	i	0.27
COc1ccc(OC)c(NCc2nnc(-c3ccccc3)o2)c1	i	i	i	i	-0.32
Cc1ccc(S(=O)(=O)N2[C@@H](c3ccc(Cl)cc3)C(C(=O)O)=CC[C@H]2c2ccc(C(C)C)cc2)cc1	x	i	i	100*	x
CC(NC(=O)Cc1ccsc1)c1ccc(Cl)cc1Cl (configuration not stated)	i	i	i	i	-0.43
Cc1ccc(NC(=O)C(c2ccc(Cl)cc2Cl)N2CCCC2)cc1 (configuration not stated)	-7.08*	i	i	i	0.75
CC1(C)CNc2cc([N+](=O)[O-])ccc2S1	i	i	i	i	-0.4
CCNC(=S)N/N=C(\C)c1cccc([N+](=O)[O-])c1	i	i	i	i	1.74
CC(C)(C)Cc1nc2ccccc2n1CCc1ccccc1	i	i	i	i	-6.06*
Cc1cccc(NC(=O)COc2cccc3c2CCN(Cc2ccccc2)C3=O)c1C	i	-6.46*	i	i	0.78
CC(=O)c1ccc2c(c1)N(CCCN1CCC(CCO)CC1)c1ccccc1S2	x	i	i	i	x
CCOc1ccc(NC(=S)NC2CC3CCC(C2)N3Cc2ccco2)cc1 (configuration not stated)	-7.18*	i	i	i	1.03
CCN(Cc1ccccc1)S(=O)(=O)c1ccc(C(=O)N(CCCN(C)C)c2nc3cc4c(cc3s2)OCO4)cc1	i	i	i	i	0.38
Cn1nc(-c2ccccc2)c(CSc2ccccc2Cl)c1Cl	-7.61*	i	i	i	-0.04
Nn1cc(-c2ccccc2)nc1SCC(=O)NCC1CCCO1 (configuration not stated)	i	-20.5*	i	i	0.48
CCCCCCC(C)n1cc(C(C)=O)c(=O)[nH]c1=O (configuration not stated)	i	i	i	100*	0.76
CCc1ccc(C(C(=O)NC2CCCC2)N(Cc2cccnc2)C(=O)c2csnn2)cc1 (configuration not stated)	i	i	i	i	1.54
Cc1ccc(S(=O)(=O)NCc2ccc(C(=O)N3CCN(Cc4ccccc4)CC3)cc2)cc1	i	i	-9.26*	i	0.17
CC(C)C1O/C(=N/C(=O)Nc2ccc(Cl)c(Cl)c2)NC1=O (configuration not stated)	i	i	i	100*	2.14
COCCOC(=O)/C(=C\c1cc(C(C)(C)C)c(O)c(C(C)(C)C)c1)C(C)=O	i	i	i	i	-5.38*
CC1CC(=O)N(CCc2ccccc2)C(=O)C1	x	i	i	x	x
S=C(Nc1ccc(Cl)cc1)NC1CCN(Cc2ccccc2)CC1	i	i	i	i	-4.67*
